Assay outcomes from PubChem BioAssay.
esBAF inh: inhibitors of esBAF chromatin remodeling in mouse ES cells. reporter increase, % at 12.5 µM. Bmi1-luciferase knock-in reporter, 24 h; 100% = twice the neutral-well signal. 350,000 compounds, 2% hits. AID 602393; in the data active = activation above about 40%; inconclusive = no clear call, values can overlap the other calls;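 also: 0% = median of the plate's neutral control wells and 100% = double that signal; a rise in the Bmi1 reporter signal indicates esBAF inhibition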
MITF TRPM1 HTS: activators of MITF-driven TRPM1 promoter activity in SK-MEL-5 cells | SK-MEL-5 TRPM1-promoter luciferase, 24 h; % of positive control, neutral wells = 0 | activation, % at 12.5 µM | 300,000 compounds, 0.75% hits;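 active = mean activation of at least 80% with every replicate also reaching 80%; inconclusive = mean reaches 80% but some replicate falls short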;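 also: 0% = neutral control wells and 100% = parthenolide positive control wells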
FXN GAA850 act: frataxin GAA850 promoter activation; HEK293 lucGAA850 FXN promoter luciferase reporter, 24 h; percent of 10 µM SAHA response; activation, % at 6 µM; 360,000 compounds, 0.56% hits;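 active = activation above the average of all compounds screened plus 3 SD, cutoff fixed separately per campaign, cut at about 7.5% in these data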;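 also: 0% = DMSO wells and 100% = 10 µM SAHA wells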
Wnt act: activators of Wnt/beta-catenin signaling; Wnt/beta-catenin reporter cell assay, activator, plate reader; activation, % at 9.35 µM; 300,000 compounds, 1.2% hits; AID 743398; in the data active = activation above about 30%, passing the limit was not always enough; inconclusive = no clear call, values can overlap the other calls;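 also: 0% = neutral control wells and 100% = positive control wells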
* = called active by the depositor. In the library only some 2.8% were active in any assay of this set; here they are far more common.

Results for O=C1C2=C(CCCC2)C(=O)N1c1cccc(OCCBr)c1 ?
MITF TRPM1 HTS: 3.5; FXN GAA850 act: 1.9; Wnt act: -7.1

What do the screens show for `Cc1ccc(C(=O)c2ccccc2C(=O)OCC(=O)NCCc2ccc(Cl)cc2Cl)cc1`?
MITF TRPM1 HTS: 0.9; FXN GAA850 act: 3.3

Results for O=C(COC(=O)c1cc2ccccc2oc1=O)Nc1ccc(F)cc1F ?
esBAF inh: 46.1*; MITF TRPM1 HTS: 61.6; FXN GAA850 act: 5.9; Wnt act: 47.1*

What do the screens show for `COc1ccccc1CN(C)C[C@H]1OCc2cnnn2CCCC(=O)N([C@H](C)CO)C[C@H]1C`?
esBAF inh: -4.3

How did COc1cccc(NC(=O)c2cccc(C)c2[N+](=O)[O-])c1 do in these assays?
MITF TRPM1 HTS: 30.6; FXN GAA850 act: 0.2; Wnt act: 33.4*

What do the screens show for `COc1ccccc1OCCNC(=O)c1ccc(Br)cc1`?
esBAF inh: 56.0*; MITF TRPM1 HTS: 37.7; FXN GAA850 act: 2.2; Wnt act: 13.2

What do the screens show for `O=C(CCc1ccccc1)Nc1ccc(F)cc1F`?
esBAF inh: 65.7*; MITF TRPM1 HTS: 54.6; FXN GAA850 act: 3.5; Wnt act: 13.0

What do the screens show for `COc1ccc(Cn2c(-c3ccc(OC)cc3)nc3ccccc32)cc1`?
MITF TRPM1 HTS: 4.8; FXN GAA850 act: 3.3; Wnt act: 0.0

What do the screens show for `CN(C)c1ccc(C#Cc2ccc3cc(CCCO)oc(=O)c3c2)cc1`?
esBAF inh: 57.2*; MITF TRPM1 HTS: 93.3*; FXN GAA850 act: 5.4; Wnt act: inconclusive

How did CCCNC(=O)N[C@H]1CC[C@H](CC(=O)NC2CCC2)O[C@@H]1CO do in these assays?
esBAF inh: 1.0

What do the screens show for `CC(=O)c1cccc2c(O)c(C3=Nc4ccccc4C3=O)[nH]c12`?
esBAF inh: 12.9; MITF TRPM1 HTS: -37.7; FXN GAA850 act: 1.0; Wnt act: 40.3*

Results for O=C1N/C(=N/O)S/C1=C/c1cccc([N+](=O)[O-])c1 ?
esBAF inh: 6.7; MITF TRPM1 HTS: 5.7; FXN GAA850 act: 1.2; Wnt act: 52.1*

How did O=C1c2ccccc2NC(c2ccc(-c3cccs3)o2)N1O (stereo unspecified) do in these assays?
esBAF inh: 66.6*; MITF TRPM1 HTS: 82.5*; FXN GAA850 act: 4.8; Wnt act: 59.1*

Results for CC(/C=N/NC(=O)c1ccccc1C)=C\c1ccccc1 ?
FXN GAA850 act: 3.5; Wnt act: inconclusive

Results for COc1ccc(-c2nnc(SC(C)C(=O)Nc3cccc(Cl)c3)o2)cc1 (stereo unspecified) ?
esBAF inh: 39.7; MITF TRPM1 HTS: 86.9*; FXN GAA850 act: 3.4; Wnt act: 39.2*

What do the screens show for `COc1ccc(C2=NN(S(=O)(=O)c3ccccc3)C(c3ccccc3)C2)cc1` (stereo unspecified)?
esBAF inh: 8.9; MITF TRPM1 HTS: 3.2; FXN GAA850 act: 4.5; Wnt act: 4.3

How did O=C(NC1CCC1)[C@H]1[C@H](CO)[C@H]2Cn3c(ccc(-c4ccccc4F)c3=O)[C@@H]1N2C(=O)CC1CC1 do in these assays?
esBAF inh: -4.4

How did Cc1cccc2c1-c1sc(C(=O)Nc3cccc([N+](=O)[O-])c3C)cc1CO2 do in these assays?
MITF TRPM1 HTS: 3.3; FXN GAA850 act: 0.1; Wnt act: -0.2

What do the screens show for `Cc1nn2c(nc(N3CCOCC3)c3ccccc32)c1C=C(C#N)C#N`?
esBAF inh: -3.9; MITF TRPM1 HTS: -7.1; FXN GAA850 act: 3.1; Wnt act: -0.1

Results for CC(=O)COC(=O)c1ccc2noc(-c3ccccc3)c2c1 ?
esBAF inh: 27.2; MITF TRPM1 HTS: -6.2; FXN GAA850 act: 2.4; Wnt act: 4.6

What do the screens show for `CC(=O)CSc1nc2cc3c(cc2cc1C#N)OCCO3`?
MITF TRPM1 HTS: -23.0; FXN GAA850 act: 5.2; Wnt act: 10.8

What do the screens show for `CC(=O)Nc1sc2c(c1C#N)CCCCC2`?
esBAF inh: 12.8; MITF TRPM1 HTS: 0.1; FXN GAA850 act: 1.2; Wnt act: 10.5

What do the screens show for `Cc1ccnc(SCC(=O)N2CCc3ccccc32)n1`?
esBAF inh: 55.8*; MITF TRPM1 HTS: 86.0*; FXN GAA850 act: 1.7; Wnt act: 13.7

How did COc1cccc2cc(-c3cn4ccc(C)cc4n3)c(=O)oc12 do in these assays?
esBAF inh: 104.6*; MITF TRPM1 HTS: 72.5; FXN GAA850 act: 6.4

How did CCc1c(C)nc(SCC(=O)c2cccs2)c(C#N)c1C do in these assays?
esBAF inh: 54.0*; MITF TRPM1 HTS: 39.5; FXN GAA850 act: 5.0

Results for Cc1ccnc(Nc2nc(-c3ccc(O)cc3O)cs2)c1 ?
esBAF inh: 78.5*; FXN GAA850 act: 3.4; Wnt act: 16.3

Results for O=C(Cc1ccncc1)NCC[C@H]1CC[C@@H](NC(=O)C2CCCC2)[C@@H](CO)O1 ?
esBAF inh: 0.3

What do the screens show for `C[C@@H]1CN([C@@H](C)CO)C(=O)c2cc(-c3cncnc3)cnc2O[C@H]1CN(C)C(=O)Cc1cccnc1`?
esBAF inh: -2.0

How did Cc1cc2ncn(C(=O)N3CCC(C)CC3)c2cc1C do in these assays?
esBAF inh: 54.4*; MITF TRPM1 HTS: 48.3; FXN GAA850 act: 7.1

What do the screens show for `COc1ccc(-c2noc(CCc3ccccc3)n2)cc1`?
esBAF inh: 57.1*; MITF TRPM1 HTS: 50.4; FXN GAA850 act: 3.7; Wnt act: 5.1

What do the screens show for `C[C@@H]1CN([C@@H](C)CO)C(=O)c2cc(C#Cc3ccccc3F)cnc2O[C@H]1CN(C)C(=O)C1CCCCC1`?
esBAF inh: -1.3

What do the screens show for `CN(C)c1cccc(C(=O)OCC(=O)N(Cc2ccccc2)C2CCS(=O)(=O)C2)c1` (stereo unspecified)?
esBAF inh: 46.5*; MITF TRPM1 HTS: 5.7; FXN GAA850 act: 2.4; Wnt act: -1.8

What do the screens show for `O=C(O)c1ccc(CSc2nnc(-c3ccccc3)n2-c2ccccc2)cc1`?
MITF TRPM1 HTS: -3.7; FXN GAA850 act: -0.8; Wnt act: 34.9*

What do the screens show for `C[C@H]1CN([C@@H](C)CO)C(=O)Cc2cc(NC(=O)Cc3ccccc3)ccc2O[C@H]1CN(C)Cc1ccc2c(c1)OCO2`?
esBAF inh: 0.5

Results for CSc1cccc2sc(NC(=O)C3=COCCO3)nc12 ?
esBAF inh: 56.8*; MITF TRPM1 HTS: 67.7; FXN GAA850 act: 2.5; Wnt act: 6.2

Results for COc1ccc(OC)c2sc(N3CCCCC3)nc12 ?
esBAF inh: 46.2*; FXN GAA850 act: 1.9; Wnt act: 23.5

What do the screens show for `COc1ccc(/C=C/C(=O)c2ccncc2)c2ccccc12`?
MITF TRPM1 HTS: -0.2; FXN GAA850 act: 1.4; Wnt act: 6.9

Results for COc1ccc(C(=O)NCc2ccc(-c3nc4ccccc4s3)cc2)cc1OC ?
esBAF inh: 46.9*; MITF TRPM1 HTS: 72.6; FXN GAA850 act: -0.6; Wnt act: 7.3

Results for CCCN1CCC(=O)N(CCSc2ccccc2)CC1 ?
esBAF inh: 6.9; MITF TRPM1 HTS: 25.4; FXN GAA850 act: 3.0; Wnt act: 23.3

How did COc1ccc2nc(-c3ccccc3)[nH]c2c1 do in these assays?
esBAF inh: 4.2; FXN GAA850 act: 5.0; Wnt act: 75.2*

How did COc1ccc(NC(=O)CSc2nc3ccccc3n2-c2ccccc2)c([N+](=O)[O-])c1 do in these assays?
MITF TRPM1 HTS: -6.5; FXN GAA850 act: 1.1; Wnt act: -5.5
